Screens (PubChem BioAssay)
Only some compounds are listed: those with a hit (about 4.7% of all), similar ones and a draw of the others.
D1 antagonist – Antagonist of Human D 1 Dopamine Receptor: qHTS; activity change, negative = inhibition, % at 10 µM; 360,000 tested, 3.2% active; AID 504652, 2011; D(1A) dopamine receptor (Homo sapiens), P21728; HEK293 TREx D1 cells, calcium flux, dopamine EC80; stronger effect = lower value; in the data active = activity change below about -30%; also: % is scaled to controls: 0 for no effect and ±100 for the full control effect
Target sequence (P21728 whole entry, looked up): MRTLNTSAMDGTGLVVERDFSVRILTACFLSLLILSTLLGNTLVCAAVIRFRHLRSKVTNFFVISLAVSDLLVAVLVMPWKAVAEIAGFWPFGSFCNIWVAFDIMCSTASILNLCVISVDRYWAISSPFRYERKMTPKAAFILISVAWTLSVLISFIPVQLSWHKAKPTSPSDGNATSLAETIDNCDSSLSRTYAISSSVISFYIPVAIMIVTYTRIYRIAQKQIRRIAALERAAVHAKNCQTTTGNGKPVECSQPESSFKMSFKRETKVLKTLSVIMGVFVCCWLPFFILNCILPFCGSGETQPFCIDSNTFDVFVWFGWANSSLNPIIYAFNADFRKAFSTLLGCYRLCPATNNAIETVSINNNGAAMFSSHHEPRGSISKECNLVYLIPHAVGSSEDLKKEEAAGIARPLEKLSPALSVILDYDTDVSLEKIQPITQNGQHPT
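Allosteric or orthosteric antagonism assessed as attenuation of the calcium response to EC80 dopamine, added 180 s after compound, in induced HEK293 Trex D1 cells loaded with no-wash calcium dye.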
TRHR ag – qHTS for Small Molecule Agonists and Allosteric Enhancers of Human TRH Receptor: Primary Screen for Agonists. Thyrotropin-releasing hormone receptor (Homo sapiens), P34981. TRHR cells, calcium flux fluo-8, FDSS agonist mode. activation, % at 2 µM. 360,000 tested, 0.18% active. AID 493084, 2011; also: 0% is about no effect
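Agonist-mode FDSS calcium read (Ex 480/Em 530, 1 s cycles) in 1536-well TRHR cells with fluo-8 dye, after 10-cycle baseline and 23 nL compound addition; TRH at EC20 (10 nM final) added afterwards for the enhancer phase.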
D1 ag – Allosteric Agonists of the Human D1 Dopamine Receptor: qHTS. 360,000 tested, 1% active. activation, % at 2 µM. D(1A) dopamine receptor (Homo sapiens), P21728. HEK293 T-REx D1 cells, calcium flux, agonist mode; also: 0% is about no effect
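Agonism was scored from calcium flux recorded over 180 s (1 read/s) after pintool compound addition, following a 10-cycle baseline. Cells were inducible force-coupled HEK293 TREx D1, plated overnight at 30 C and loaded with no-wash calcium dye.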
D1 potentiator – Potentiators of Human D1 Dopamine Receptor: qHTS; HEK293 TREx D1 cells, calcium flux, dopamine EC20 potentiation; potentiation, % at 10 µM; 360,000 tested, 0.036% active; AID 504651, 2011; in the data active = potentiation above about 30%; also: 0% is about no effect
TRHR enhancer – qHTS for Small Molecule Agonists and Allosteric Enhancers of Human TRH Receptor: Primary Screen for Enhancers; Thyrotropin-releasing hormone receptor (Homo sapiens), P34981; enhancement, % at 2 µM; 360,000 tested, 0.66% active; TRHR cells, fluo-8 calcium fluorescence, EC20 TRH enhancement; in the data active = enhancement above about 30%; also: 0% is about no effect
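Enhancer read-out: after compound pinning and an initial kinetic agonist-mode read, an EC20 of TRH (10 nM final) was injected and fluo-8 calcium signal (Ex 480/Em 530) followed at 1 s/cycle for 100 cycles in TRHR-expressing cells.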
* marks the source's active call; other numbers are inactive results; . = no result given. Rule as the data show it, unless noted: active = activation above about 30%; inactive = the rest.

SMILES	D1 antagonist	TRHR ag	D1 ag	D1 potentiator	TRHR enhancer
O=C(CCc1ccccc1)NCCSc1ccccc1	5	-1	0	1	-4
CCOC(=O)C1=C(C)N=c2s/c(=C/c3ccc(OCC(=O)O)cc3)c(=O)n2C1c1ccc(F)cc1 (stereo not given)	-13	1	2	-6	-5
Oc1[nH]c2ccccc2c1N=NC(=S)NCC1CCCO1 (stereo not given)	-45*	-1	1	-3	0
Cc1oc(-c2ccc(C(=O)NCc3ccccc3F)cc2)nc1COc1ccccc1	-54*	1	11	-4	-20
O=C(C1=C[C@@H](c2coc3ccccc3c2=O)C[C@@H](OCc2ccc(CO)cc2)O1)N1CCOCC1	-17	0	-6	0	-6
O=C(/C=C/c1ccc(Cl)cc1Cl)Nc1cccc(S(=O)(=O)NC2=NCCC2)c1	-31*	1	8	-8	12
Cc1c(Cl)cccc1-n1ncc(C(=O)NC2CCCC2)c1C1CCN(C(=O)OC(C)(C)C)CC1	-80*	0	0	3	-7
Cc1cc(C=C2C(=O)c3ccccc3C2=O)c(C)n1-c1ccccc1	-1	6	33*	-3	-9
O=C(COC(=O)CCCOc1ccc(Cl)cc1Cl)NCc1ccccc1	-37*	-1	7	-4	28
O=S(=O)(Nc1ccccc1)c1ccc(Oc2ncc(C(F)(F)F)cc2Cl)cc1	-3	3	32*	-2	2
CN(C)C=Nc1ccccc1C1C=NNC1=O (stereo not given)	-34*	1	1	-5	-6
O=C(CCC1N=C2c3ccccc3N=C(SCc3ccc(Cl)cc3)N2C1=O)N1CCN(c2ccccc2)CC1 (stereo not given)	1	0	1	2	-5
Fc1ccc(Nc2ncnc3c2nc2n3CCCCC2)c(F)c1	-7	0	0	-1	-2
CCOC(=O)C1=C(C)N=c2s/c(=C\c3ccc(OCC(=O)O)cc3)c(=O)n2C1c1ccccc1OC (stereo not given)	4	2	3	2	5
CCOC(=O)Cn1cnc2c(cnn2-c2ccccc2)c1=O	-1	0	0	-6	-6
Cc1ccc(CNC(=O)c2nc(-c3ccc(Cl)cc3)n3c2CCCCC3)cc1	18	0	1	2	-5
CCn1c(-c2ccsc2)nc2c1c(=O)[nH]c(=O)n2Cc1ccccc1	-52*	-1	1	-5	1
CC(C)NCC(O)COCc1ccc(Cl)cc1 (stereo not given)	4	1	1	-2	3
O=C(CN1C(=O)COc2ccc(S(=O)(=O)Nc3ccccc3)cc21)Nc1cccc(Cl)c1	-3	1	4	-1	-20
COc1cc2oc(=O)ccc2cc1[C@H](O)[C@@H](O)C(C)(C)O	14	0	-1	-1	39*
CN(CC1COc2ccccc2O1)C(=O)c1cc(COc2c(F)cccc2F)on1 (stereo not given)	-46*	1	18	-3	0
Cc1ccc2c(c1)c1c(c(=O)n(-c3cccc(Cl)c3)c(=O)n1CC(=O)NCCC1=CCCCC1)n2C	-16	0	-1	1	0
Cc1ccc(CNC(=O)c2cn(C)c3ccc(S(=O)(=O)N(C)C4CCCCC4)cc3c2=O)cc1	-3	0	-2	2	0
COc1ccc(C(=O)c2c(N)c(-c3nc(-c4ccccc4)cs3)c3ccccn23)cc1	-5	1	1	-1	-2
COc1ccccc1NC(=O)C1=C(C)Nc2nc(SCc3ccccc3)nn2C1c1cccs1 (stereo not given)	7	-1	11	1	-5
SMILES	D1 antagonist	TRHR ag	D1 ag	D1 potentiator	TRHR enhancer
Cc1cc(C)cc(NC(=O)C(NCCN2CCOCC2)c2ccccc2)c1 (stereo not given)	-54*	0	6	-7	0
c1ccc(-n2cnc3cc(NCc4ccccn4)ccc32)cc1	0	0	0	-4	-2
CC(C)(C)OC(=O)N1CCC(c2c(C(=O)NCCN3CCC(Cc4ccccc4)CC3)cnn2-c2ccc(F)cc2)CC1	-10	2	40*	2	3
O=C(Nc1nc(-c2ccccc2)ns1)c1cccs1	-32*	1	7	6	8
N#Cc1cc(-c2ccccc2)oc1NC(=O)c1ccco1	-3	0	0	-1	4
Cc1ccccc1NC(=O)c1ccc(F)c(S(=O)(=O)N(C)Cc2ccccc2)c1	11	0	1	-2	-10
COCC(=O)N1CCN(c2ccc([N+](=O)[O-])cc2)CC1	-32*	0	4	-11	4
COc1ccc(C(=O)C(C)[n+]2ccc(C)c3ccccc32)cc1[N+](=O)[O-] (stereo not given)	-25	8	52*	-7	-2
COc1cccc(-c2cc(CC3(O)CCN(CCCc4ccccc4)CC3)on2)c1	4	1	24	-4	1
COc1cccc(C(c2sc3nc(-c4ccco4)nn3c2O)N2CCN(C)CC2)c1 (stereo not given)	.	0	0	4	-3
Cc1cccn2c3c(c(=O)nc12)C(c1ccc(F)cc1)CC(=O)N3 (stereo not given)	-7	0	5	0	1
COc1ccc(-c2cc(C(F)(F)F)nc(NCc3ccccc3)n2)cc1	0	3	31*	3	-1
CCOC(=O)Cc1c(C)nc(N)[nH]c1=O	-31*	0	3	-2	-3
N#Cc1c(C(F)(F)F)cc(-c2cccs2)nc1SCC(=O)Nc1cccc(Cl)c1	14	28	47*	-4	14
CCn1nc(C)c(CNC(=O)c2cc(COc3ccccc3SC)on2)c1C	-49*	1	12	0	23
CC(C)N(c1nnc(N)s1)C(C)C	-31*	0	-1	-6	6
N=c1n(Cc2ccccc2)c2ccccc2n1CC(O)COc1ccccc1 (stereo not given)	-31*	0	25	-8	0
O=C(NCc1ccccc1Cl)NCc1ccccc1Cl	-10	0	0	2	-3
